Reference: PubChem BioAssay AID1159580 (chemical genetic matrix, 2015)
The whole screen tested about 5,500 compounds, of which about 2,000 (36%) were called active. Inconclusive results (about 18%) are left out. No stated cut-off is given here; in the data, active means normalized growth mostly below about 0.91 (no sharp cut-off); inconclusive means no clear call, values can overlap the other calls; inactive means mostly above about 0.92. This is one part of the list.

Test: chemical genetic growth profiling, strain panel (AID 1159580);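 further: tested at 20 µM; growth read once vehicle control cultures reached saturation at 30 °C; 1 = growth at the plate median or of vehicle wells; lower values mean less growth of the strain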
Conditions: growth OD
[1] = S. cerevisiae deletion strains, locus YAL013W, strain DEP1, active compounds read low
[2] = S. cerevisiae deletion strains, locus YBR229C, strain ROT2, active compounds read low
[3] = S. cerevisiae deletion strains, locus YCL061C, strain MRC1, active compounds read low
[4] = S. cerevisiae deletion strains, locus YDL101C, strain DUN1, active compounds read low
[5] = S. cerevisiae deletion strains, locus YDR150W, strain NUM1, active compounds read low
[6] = S. cerevisiae deletion strains, locus YEL061C, strain CIN8, active compounds read low
[7] = S. cerevisiae deletion strains, locus YGR078C, strain PAC10, active compounds read low
[8] = S. cerevisiae deletion strains, locus YHR030C, strain SLT2, active compounds read low
[9] = S. cerevisiae deletion strains, locus YHR087W, strain rtc3, active compounds read low
[10] = S. cerevisiae deletion strains, locus YJR043C, strain POL32, active compounds read low
[11] = S. cerevisiae deletion strains, locus YJR075W, strain HOC1, active compounds read low
[12] = S. cerevisiae deletion strains, locus YLR039C, strain RIC1, active compounds read low
[13] = S. cerevisiae deletion strains, locus YLR058C, strain SHM2 (second series), active compounds read low
[14] = S. cerevisiae deletion strains, locus YLR085C, strain ARP6, active compounds read low
[15] = S. cerevisiae deletion strains, locus YLR262C, strain YPT6, active compounds read low
[16] = S. cerevisiae deletion strains, locus YML094W, strain GIM5, active compounds read low
[17] = S. cerevisiae deletion strains, locus YMR219W, strain ESC1, active compounds read low
[18] = S. cerevisiae deletion strains, locus YMR263W, strain SAP30, active compounds read low
[19] = S. cerevisiae deletion strains, locus YNL153C, strain GIM3, active compounds read low
[20] = S. cerevisiae deletion strains, locus YNL298W, strain CLA4 (second series), active compounds read low
[21] = S. cerevisiae deletion strains, locus YNL322C, strain KRE1, active compounds read low
[22] = S. cerevisiae deletion strains, locus YNR030W, strain Alg12, active compounds read low
[23] = S. cerevisiae deletion strains, locus YOL006C, strain TOP1, active compounds read low
[24] = S. cerevisiae deletion strains, locus YPL055C, strain LGE1, active compounds read low
[25] = S. cerevisiae deletion strains, locus YPL241C, strain CIN2, active compounds read low
[26] = S. cerevisiae deletion strains, locus YPR135W, strain CTF4, active compounds read low
[27] = S. cerevisiae strains, strain wild type, active compounds read low
[28] = S. cerevisiae deletion strains, locus YMR307W, strain GAS1, active compounds read low

Measured: normalized growth

O=S(=O)(NCc1ccc2c(c1)OCO2)c1ccc(F)c(Cl)c1
active: [12] 0.757 | [15] 0.683
inactive: [1] 0.98 | [2] 0.94 | [3] 0.977 | [4] 0.925 | [5] 0.913 | [6] 0.965 | [7] 0.96 | [8] 0.779 | [9] 0.948 | [10] 0.968 | [11] 0.937 | [13] 0.951 | [14] 0.991 | [16] 1 | [17] 0.962 | [18] 0.965 | S. cerevisiae deletion strains, locus YNL128W, strain TEP1, active compounds read low 0.957 | [19] 0.971 | [20] 0.943 | [21] 0.967 | [22] 0.954 | [23] 0.843 | [24] 0.995 | [25] 0.998 | [26] 0.784

CC(C)(C)C1=C(C#N)C(c2c(Cl)cccc2Cl)C(C#N)=C(N)O1 (configuration not stated)
inactive: S. cerevisiae deletion strains, locus YAR019C, strain CDC15, active compounds read low 0.987 | S. cerevisiae deletion strains, locus YBL105C, strain PKC1, active compounds read low 0.99 | S. cerevisiae deletion strains, locus YBR135W, strain CKS1, active compounds read low 0.992 | S. cerevisiae deletion strains, locus YBR136W, strain MEC1, active compounds read low 0.989 | S. cerevisiae deletion strains, locus YBR160W, strain CDC28, active compounds read low 0.996 | S. cerevisiae deletion strains, locus YDL017W, strain CDC7, active compounds read low 0.99 | S. cerevisiae deletion strains, locus YDL028C, strain MPS1, active compounds read low 0.997 | [4] 0.979 | S. cerevisiae deletion strains, locus YDL108W, strain KIN28, active compounds read low 0.992 | S. cerevisiae deletion strains, locus YDL132W, strain cdc53, active compounds read low 0.978 | S. cerevisiae deletion strains, locus YDL214C, strain PRR2, active compounds read low 0.987 | S. cerevisiae deletion strains, locus YDR052C, strain DBF4, active compounds read low 0.997 | S. cerevisiae deletion strains, locus YDR054C, strain cdc34, active compounds read low 0.976 | S. cerevisiae deletion strains, locus YDR226W, strain ADK1, active compounds read low 0.979 | S. cerevisiae deletion strains, locus YDR477W, strain SNF1, active compounds read low 0.995 | S. cerevisiae deletion strains, locus YER123W, strain YCK3, active compounds read low 0.996 | S. cerevisiae deletion strains, locus YER133W, strain GLC7, active compounds read low 0.984 | S. cerevisiae deletion strains, locus YFL009W, strain cdc4, active compounds read low 0.98 | S. cerevisiae deletion strains, locus YFL029C, strain CAK1, active compounds read low 0.983 | S. cerevisiae deletion strains, locus YFR003C, strain YPI1, active compounds read low 0.992 | S. cerevisiae deletion strains, locus YFR019W, strain FAB1, active compounds read low 1 | S. cerevisiae deletion strains, locus YFR028C, strain CDC14, active compounds read low 0.978 | S. cerevisiae deletion strains, locus YGR040W, strain KSS1, active compounds read low 0.991 | S. cerevisiae deletion strains, locus YGR052W, strain FMP48, active compounds read low 1.01 | S. cerevisiae deletion strains, locus YGR092W, strain DBF2, active compounds read low 0.98 | [8] 0.983 | S. cerevisiae deletion strains, locus YHR079C, strain IRE1, active compounds read low 0.891 | S. cerevisiae deletion strains, locus YHR082C, strain KSP1, active compounds read low 1.09 | S. cerevisiae deletion strains, locus YHR205W, strain SCH9, active compounds read low 0.913 | S. cerevisiae deletion strains, locus YIL147C, strain SLN1, active compounds read low 0.993 | S. cerevisiae deletion strains, locus YJL095W, strain BCK1, active compounds read low 0.894 | S. cerevisiae deletion strains, locus YJL128C, strain PBS2, active compounds read low 0.925 | S. cerevisiae deletion strains, locus YJL157C, strain FAR1, active compounds read low 1.01 | S. cerevisiae deletion strains, locus YJR016C, strain ILV3, active compounds read low 0.984 | S. cerevisiae deletion strains, locus YJR066W, strain TOR1 (second series), active compounds read low 0.983 | S. cerevisiae deletion strains, locus YJR066W, strain TOR1, active compounds read low 1.1 | S. cerevisiae deletion strains, locus YKL048C, strain ELM1, active compounds read low 0.922 | S. cerevisiae deletion strains, locus YKL067W, strain YNK1, active compounds read low 0.988 | S. cerevisiae deletion strains, locus YKL101W, strain HSL1, active compounds read low 0.961 | S. cerevisiae deletion strains, locus YKL193C, strain SDS22, active compounds read low 0.989 | S. cerevisiae deletion strains, locus YKL203C, strain TOR2, active compounds read low 1.07 | S. cerevisiae deletion strains, locus YLR113W, strain HOG1, active compounds read low 0.885 | S. cerevisiae deletion strains, locus YLR133W, strain CKI1, active compounds read low 1.02 | S. cerevisiae deletion strains, locus YLR403W, strain SFP1, active compounds read low 0.944 | S. cerevisiae deletion strains, locus YML070W, strain DAK1, active compounds read low 0.992 | S. cerevisiae deletion strains, locus YMR001C, strain CDC5, active compounds read low 0.995 | S. cerevisiae deletion strains, locus YMR205C, strain PFK2 (second series), active compounds read low 0.993 | S. cerevisiae deletion strains, locus YMR277W, strain FCP1, active compounds read low 0.997 | S. cerevisiae deletion strains, locus YNL006W, strain LST8, active compounds read low 0.975 | S. cerevisiae deletion strains, locus YNL020C, strain ARK1, active compounds read low 1 | S. cerevisiae deletion strains, locus YNL161W, strain CBK1, active compounds read low 0.982 | S. cerevisiae deletion strains, locus YNL183C, strain NPR1, active compounds read low 1.06 | S. cerevisiae deletion strains, locus YNL207W, strain RIO2, active compounds read low 0.986 | S. cerevisiae deletion strains, locus YNL222W, strain SSU72, active compounds read low 0.989 | S. cerevisiae deletion strains, locus YNL307C, strain MCK1 (second series), active compounds read low 1 | S. cerevisiae deletion strains, locus YOL078W, strain AVO1, active compounds read low 0.994 | S. cerevisiae deletion strains, locus YOL136C, strain PFK27, active compounds read low 1 | S. cerevisiae deletion strains, locus YOR061W, strain CKA2, active compounds read low 1.01 | S. cerevisiae deletion strains, locus YOR119C, strain RIO1, active compounds read low 1.04 | S. cerevisiae deletion strains, locus YOR231W, strain MKK1, active compounds read low 1.02 | S. cerevisiae deletion strains, locus YOR329C, strain SCD5, active compounds read low 0.993 | S. cerevisiae deletion strains, locus YPL031C, strain PHO85, active compounds read low 0.992 | S. cerevisiae deletion strains, locus YPL153C, strain RAD53, active compounds read low 1 | S. cerevisiae deletion strains, locus YPL204W, strain HRR25, active compounds read low 1 | S. cerevisiae deletion strains, locus YPL209C, strain IPL1, active compounds read low 0.993 | S. cerevisiae deletion strains, locus YPL256C, strain CLN2, active compounds read low 0.94 | S. cerevisiae deletion strains, locus YPR025C, strain CCL1, active compounds read low 0.992 | S. cerevisiae deletion strains, locus YPR106W, strain ISR1, active compounds read low 0.981 | S. cerevisiae deletion strains, locus YPR111W, strain DBF20, active compounds read low 0.966 | S. cerevisiae deletion strains, strain NNK1, active compounds read low 0.963 | S. cerevisiae deletion strains, strain TSCII, active compounds read low 0.991

O=C1NC2(CCN(Cc3ccccc3)CC2)Oc2ccccc21
inactive: [1] 0.999 | [2] 0.993 | [4] 0.949 | [5] 0.993 | [6] 1.02 | [7] 0.98 | S. cerevisiae deletion strains, locus YGR229C, strain SMI1, active compounds read low 0.995 | [8] 1.04 | [9] 0.968 | [10] 1 | [11] 0.985 | S. cerevisiae deletion strains, locus YKL190W, strain CNB1, active compounds read low 0.988 | [12] 0.984 | [13] 0.972 | [14] 1.14 | [15] 0.992 | [16] 1 | [17] 0.995 | [18] 1.03 | [19] 0.997 | [20] 0.955 | [21] 0.997 | [22] 0.975 | [23] 0.918 | [24] 0.997 | [25] 1.1 | [26] 0.834 | [27] 0.983

CC(C)(C)NC(=S)NC1CCN(Cc2ccccc2)CC1
inactive: [1] 1.06 | [2] 0.997 | [3] 1.03 | [4] 1.01 | S. cerevisiae deletion strains, locus YDL134C, strain PPH21, active compounds read low 0.994 | [5] 0.969 | [6] 1.02 | [7] 1.01 | [8] 1.06 | [9] 0.986 | [10] 0.995 | [11] 0.994 | [12] 0.994 | [13] 0.983 | [14] 1.03 | [15] 0.985 | [16] 1.02 | [17] 1.01 | [18] 0.992 | [28] 0.987 | [19] 1.01 | [20] 1.01 | [21] 0.995 | [22] 1.03 | [24] 0.986 | [25] 1 | [26] 1.16 | [27] 0.981

c1ccc(CN2CCC3(CCCc4ccccc43)CC2)cc1
active: S. cerevisiae deletion strains, locus YCL061C, strain MRC1 (second series), active compounds read low 0.938 | S. cerevisiae deletion strains, locus YDR363W, strain ESC2, active compounds read low 0.805 | [24] 0.854
inactive: S. cerevisiae deletion strains, locus YAL040C, strain CLN3, active compounds read low 1.02 | S. cerevisiae deletion strains, locus YER002W, strain NOP16, active compounds read low 0.975 | [7] 0.976 | [28] 1 | [19] 0.817 | S. cerevisiae deletion strains, locus YNL175C, strain NOP13, active compounds read low 0.993 | S. cerevisiae deletion strains, locus YNL197C, strain WHI3, active compounds read low 0.983 | S. cerevisiae deletion strains, locus YNL224C, strain SQS1, active compounds read low 1.01 | S. cerevisiae deletion strains, locus YOR083W, strain WHI5 (second series), active compounds read low 0.874 | [25] 0.955
